According to PubChem BioAssay AID720541 (National Center for Advancing Translational Sciences (NCATS), 2013):
About 420 (32%) of roughly 1,300 compounds were called active. About 32% were inconclusive and are not listed. Calls follow the shape of the dose curve; as a rule, active = well fitted inhibition curve with a large enough effect; inconclusive = small, poorly fitted or top-dose-only effect; inactive = no such curve, though single readings can be large or run the other way. The list shows a part of the results. Entries that show only a call come without a potency.
Also: nearly all actives have a fitted effect of over 65% in size.
Potency is read from the fitted curve at half-maximal effect.

What follows are compounds tested against C-terminal-binding protein 1 (Homo sapiens) (UniProt Q13363) (assay: qHTS for Inhibitors of the Phosphatase Activity of Eya2: Carboxyl-terminal binding protein (CtBP) Counterscreen for Cherry-picked Compounds). Conditions: purified protein-protein binding, AlphaScreen, 3 h; series mostly up to 46.1 µM.
In short: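 Cherry-picked compounds (final 2.5 nM–46 uM) were incubated 2 h at RT with 25 nM CtBP-6xHIS and 25 nM GST-E1A. Alpha beads (20 ug/mL) were then added for 1 h, light-protected; DMSO and E1A peptide inhibitor wells set the normalization.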
With `O=C(Oc1ccc(C(=S)N2CCOCC2)cc1)c1ccc(F)cc1` the Potency was “inactive”. With `O=c1[nH]c(=O)n(C2C[C@H](O)[C@@H](CO)O2)cc1C(F)(F)F` (stereo not given in full) the Potency was “inactive”. In the case of `COc1ccc(C(=O)OCC(=O)Nc2ccc(N3CCOCC3)cc2)cc1`, the Potency is reported as “inactive”. `CCOc1cccc(CN2CCC(CCC(=O)NC3CC3)CC2)c1O` was tested, and the Potency was “inactive”. For `CC1=C(C(=O)N2CCOCC2)CC(CC(=O)NC(c2ccccc2)c2ccccc2)C(=O)N1Cc1ccc(C(C)(C)C)cc1` (stereo not given), the Potency was “inactive”. `CC1=NN(c2ccccc2)C(=O)/C1=C\C=C1/N(C)c2ccccc2C1(C)C` was tested, and the Potency was 9.53 µM (active). In the case of `COc1ccc(S(=O)(=O)N2CCOCC2)cc1C(=O)Nc1cccc(C(=O)NC2CC2)c1`, the Potency is reported as 15.1 µM (active). For `CC1(C)CC2CC(C)(CN2/C=N/c2sc3c(c2C#N)CC(C)(C)NC3(C)C)C1` (stereo not given), the Potency was “inactive”. `CN(C)CCCN1c2ccc(O)cc2Sc2ccc(Cl)cc21` was tested, and the Potency was 12 µM (active). In the case of `Cn1c(=O)n(Cc2ccccc2)c(=O)c2c1nc(NCC1CCCO1)n2Cc1ccccc1` (stereo not given), the Potency is reported as “inactive”. With `Cc1nnc(NC(=O)CSc2ccc3nnc(-c4ccccn4)n3n2)s1` the Potency was “inactive”. With `Cc1ccc(-c2nnc(Nc3ccc4c(c3)OCO4)c3ccccc23)cc1S(N)(=O)=O` the Potency was “inactive”. For `O=C(O)c1ccccc1-c1ccccc1C(=O)Nc1ccc2c(c1)[nH]c(=O)c1ccccc12`, the Potency was 7.57 µM (active). For `COC(=O)c1ccc(C23CC4(C2)[C@H](CN(CC2CCCCC2)[C@@H]4c2ccccc2)C3c2ccc(Cl)nc2)cc1` (stereo not given in full), the Potency was “inactive”. In the case of `Cc1cc(=O)n2[nH]c(Nc3cccc(Cl)c3)nc2n1`, the Potency is reported as “inactive”. `COc1ccc(Nc2cc(C(=O)N3CCc4ccccc4C3)c3ccccc3n2)c(OC)c1` was tested, and the Potency was “inactive”. For `CCN(CC)C(=O)CC(c1ccc(OC)cc1)c1c(OC)cc(OC)c2ccc(=O)oc12` (stereo not given), the Potency was “inactive”. `COc1cc(/C=C2\C(C)=C(C#N)c3nc(N)c(C#N)c(C)c32)ccc1OCC(=O)O` was tested, and the Potency was 8.49 µM (active). With `CCN(CC)c1ccc(NC(=S)NC(=O)c2cccs2)cc1` the Potency was 10.7 µM (active). For `Fc1cccc(Cc2c(-c3ccco3)nc3ccc(Br)cn23)c1`, the Potency was “inactive”. `CC1=C(C(=O)OC(C)C)C(c2ccc(N(C)C)cc2)C2=C(CC(C)(C)CC2=O)N1` (stereo not given) was tested, and the Potency was “inactive”. For `Cc1cccc(-n2c(O)c(C=Nc3ccccc3)c3ccccc3c2=O)n1`, the Potency was “inactive”. `CC(=O)Nc1ccc(S(=O)(=O)Nc2cccc3cccnc23)cc1` was tested, and the Potency was 4.26 µM (active). In the case of `Nc1nc2nn(-c3ccccc3)nc2c(=O)[nH]1`, the Potency is reported as 6.01 µM (active). For `C[C@H](O)[C@@H]1CN2CCc3c([nH]c4ccc(-c5ccc6c(c5)OCO6)cc34)[C@@H]2C[C@@H]1N(C)C(=O)NC1CCCCC1`, the Potency was “inactive”. `Nc1n[nH]c2cc(=O)n(-c3ccc(Cl)cc3)nc12` was tested, and the Potency was “inactive”. In the case of `Cc1ccc(Nc2nc(NCCO)nc3c2cnn3C)cc1Cl`, the Potency is reported as 7.57 µM (active). `COc1cc(NC(=O)c2cccs2)c(OC)cc1NC(=O)CCn1nnc2ccccc21` was tested, and the Potency was 12 µM (active). With `COc1cc([C@H]2Oc3cc([C@H]4Oc5cc(O)cc(O)c5C(=O)[C@@H]4O)ccc3O[C@@H]2CO)ccc1O` the Potency was “inactive”. `CCC(=O)Nc1ccc(C(=O)COC(=O)c2nc3nccc(C)n3n2)cc1` was tested, and the Potency was “inactive”. For `COc1ccc(CNC(=O)c2sc(=O)n(Cc3cc(Cl)ccc3OC)c2C)cc1`, the Potency was “inactive”. For `COc1cc2c(cc1OC)-c1cc(Nc3ccc(F)cc3)nc(=O)n1CC2`, the Potency was 2.39 µM (active). In the case of `COc1ccc(-c2c(N)cnc(C(=O)O)c2C)c(OCc2ccccc2)c1OC`, the Potency is reported as 12 µM (active). In the case of `Cc1cc(OC(=O)c2ccc(Cl)cc2)cc(=O)n1C`, the Potency is reported as “inactive”. For `COc1ccc(Oc2nc(-c3ccccn3)ncc2OC)cc1`, the Potency was 10.7 µM (active). With `Nc1ccc2nc3c(=O)[nH]c(=S)[nH]c3nc2c1` the Potency was 3.79 µM (active). `O=C(Nc1ccc(S(=O)(=O)Nc2cnc3ccccc3n2)cc1)c1ccc(Cl)c([N+](=O)[O-])c1` was tested, and the Potency was 2.13 µM (active). `COc1ccc(C(NC(C)=O)c2ccc3cccnc3c2O)cc1OC` (stereo not given) was tested, and the Potency was 1.35 µM (active). With `CC1(C)Nc2cccc3c(N=Nc4ccc(N=Nc5ccccc5)c5ccccc45)ccc(c23)N1` the Potency was 3.38 µM (active). `Cc1ccc(SCc2nc(N)nc(Nc3ccccc3C)n2)cc1C` was tested, and the Potency was “inactive”. In the case of `COc1ccc(NC(=O)c2cc(-c3ccco3)nc3ccccc23)cn1`, the Potency is reported as “inactive”. With `O=S(=O)(Nc1cccc(-c2cn3cccnc3n2)c1)c1ccc(F)cc1` the Potency was 15.1 µM (active). `CCOc1ccc2nc(N3CCCC(C(=O)N4CCN(CC)CC4)C3)sc2c1` (stereo not given) was tested, and the Potency was “inactive”. `O=C(Nc1ccc2nc(-c3ccco3)c(-c3ccco3)nc2c1)N1CCCC1` was tested, and the Potency was 16.9 µM (active). `O=C(CSc1ccc2nnc(-c3ccccn3)n2n1)Nc1ccccc1` was tested, and the Potency was 10.7 µM (active). With `COc1ccccc1OCc1ccc(C(=O)Nc2cc(OC)c(OC)c(OC)c2)o1` the Potency was “inactive”. In the case of `CC(=O)NC(c1ccc(Cl)cc1)c1ccc2cccnc2c1O` (stereo not given), the Potency is reported as 1.9 µM (active). With `O=C(NC1CC1)c1ccc2nc(-c3ccco3)c(-c3ccco3)nc2c1` the Potency was 8.49 µM (active). `Cc1cc(C)n2nc(C(=O)NC3CCCc4ccccc43)nc2n1` (stereo not given) was tested, and the Potency was “inactive”. For `O=C(O)c1ccc2c(=O)n3cc(C(=O)c4ccccc4O)cc(Cl)c3nc2c1`, the Potency was 12 µM (active). With `COc1cc(NC(=O)c2ccccc2Cl)ccc1NC(=O)c1cccs1` the Potency was “inactive”. In the case of `CCOc1ccc(CCN2C(=O)C(=O)N([C@@H](Cc3ccccc3)CN3CCC[C@H]3CN3C(=O)C(=O)NC[C@@H]3Cc3ccccc3)C[C@@H]2Cc2ccccc2)cc1`, the Potency is reported as “inactive”. In the case of `O=[N+]([O-])c1ccc([N+](=O)[O-])c(Nc2ccc(N3CCOCC3)cc2)c1`, the Potency is reported as “inactive”. With `Cc1ccccc1NC(=O)CSc1ccc(-c2ccccn2)nn1` the Potency was 3.79 µM (active). For `CCOC(=O)Cc1nnc(NC(=O)CSc2nnc3c4ccccc4n(C)c3n2)s1`, the Potency was 15.1 µM (active). For `Cc1ccc(OCCSc2nc3ccccc3n2CCC(=O)O)c(C(C)C)c1`, the Potency was “inactive”. In the case of `COc1ccc2c(c1)sc1nc(=O)ccn12`, the Potency is reported as “inactive”. In the case of `Cc1c(CCC(=O)O)c(=O)oc2c(C)c(OCc3cc4c(cc3Cl)OCO4)ccc12`, the Potency is reported as 13.5 µM (active). In the case of `CCOC(=O)c1ncccc1NC(=O)CC(=O)Nc1cccnc1C(=O)OCC`, the Potency is reported as 2.39 µM (active). `CCN(Cc1cccc(S(=O)(=O)O)c1)c1ccc(C(=C2C=CC(=[N+](CC)Cc3cccc(S(=O)(=O)O)c3)C=C2)c2ccc(O)cc2S(=O)(=O)O)cc1` was tested, and the Potency was 12 µM (active).
